Several values for one entry are separate records, joined by “and”; a condition that tells them apart may be missing. Equal entries are not always repeated. Results filed as inconclusive are left out. The source holds several records for some structures; these can differ, active in one and inactive in another. Activity calls are given as the source filed them. The calls were made as follows: active = hit-call score of the fitted dose curve at least 0.9, where 1 is the maximum; inconclusive = response in the unintended direction; inactive = score below 0.9.
target: Cellular tumor antigen p53 (Homo sapiens) (UniProt P04637); test: TOX21_p53_BLA_p3_ratio: Tox21 HCT-116 p53 Agonism Beta-lactamase Assay, Ratio, Phase 3 (AID 2283596)
Sequence (P04637 whole entry, looked up, the tested form may be a part): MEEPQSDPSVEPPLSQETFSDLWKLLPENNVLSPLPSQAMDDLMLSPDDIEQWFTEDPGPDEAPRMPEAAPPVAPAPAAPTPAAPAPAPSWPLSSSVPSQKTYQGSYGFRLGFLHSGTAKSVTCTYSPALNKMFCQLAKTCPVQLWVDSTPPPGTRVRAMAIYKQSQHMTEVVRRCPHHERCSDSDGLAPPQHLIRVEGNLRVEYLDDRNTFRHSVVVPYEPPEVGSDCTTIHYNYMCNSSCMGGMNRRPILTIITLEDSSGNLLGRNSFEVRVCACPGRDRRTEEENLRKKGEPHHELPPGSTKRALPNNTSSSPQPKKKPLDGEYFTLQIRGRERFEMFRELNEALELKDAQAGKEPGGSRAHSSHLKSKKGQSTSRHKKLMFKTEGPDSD
Source text: TOX21_p53_BLA_p3 is a cell-based, single-readout assay that uses HCT116, a human intestinal cell line, […] in a 1536-well plate.TOX21_p53_BLA_p3_ratio is an assay readout measuring reporter gene via receptor activity and designed using inducible reporter (beta lactamase induction) detected with GAL4 b-lactamase reporter gene. The signal is derived from the ratio of cleaved (ch2) to uncleaved (ch1) reporter gene substrate used as the measure of target activity.Data from the assay component TOX21_p53_BLA_p3_ratio was analyzed into 1 assay endpoint. This assay endpoint, TOX21_p53_BLA_p3_ratio, was analyzed in the positive analysis fitting direction relative to DMSO as the negative control and baseline of activity. Using a type of inducible reporter, gain-of-signal activity can be used to understand changes in the reporter gene as they relate to the gene TP53. Furthermore, this assay endpoint can be referred to as a primary readout, because this assay has produced multiple assay endpoints where this ratio serves a reporter gene function to understand target activity. To generalize the intended target to other relatable targets, this assay endpoint is annotated to the DNA binding intended target family, where the subfamily is tumor suppressor.
Thawing Method: Place 14 mL of pre-warmed thaw medium into a 15 mL of conical tub. Remove the vial of cells to be thawed from liquid nitrogen and thaw rapidly by placing at 37C in a water bath with gentle agitation for 1-2 minutes. Decontaminate the vial by wiping with 70% ethanol before opening in a biological safety cabinet. Transfer the vial contents drop-wise into 14 mL of thaw medium in a sterile 15-mL conical tub. Centrifuge cells at 900 rpm for 4 minutes and resuspend in thaw medium. Transfer contents to the T75 tissue culture flask containing Thaw Medium and place flask in a humidified 37C/5% CO2 incubator. Switch to growth medium at first passage.Propagation Method: Aspirate medium, rinse once in DPBS, add 0.25% Trypsin/EDTA and swirl to coat the cell evenly. Add an equal volume of Growth Medium to inactivate Trypsin after 2-3 minutes incubation at 37C. Centrifuge cells at 900 rpm for 4 minutes and resuspend in growth medium. Cell should be passage or fed at least twice a week.Assay Protocol: Harvest cells from culture in growth medium and resuspend in assay medium. 2.2 Dispense 4000 cells/5 uL/well into 1536-well black/clear bottom plates using a Multidrop dispenser. After the cells were incubated at 37C for 5 hours, 23 nL of compounds dissolved in DMSO were transferred to the assay plate by a PinTool resulting in a 217-fold dilution. Incubate the plates for 16 hours at 37C, 5% CO2. Add 1 uL of 6X LiveBLAzer FRET B/G (CCF4-AM) Substrate Mixture to each well using a BioRAPTR dispenser and incubate the plates at room temperature for 2 hours. Measure fluorescence intensity at 460 and 530 nm emission and 405 nm excitation by an Envision detector. Data is expressed as the ratio of 460nm/530nm emissions. Add 4 uL of Cell-titer Glo to each well using BioRAPTR and incubate the plates at room temperature for 2 hours. Measure fluorescence intensity by a VewLux plate reader.

| Structure (SMILES) | outcome | AC50 |
| --- | --- | --- |
| C[C@@H]1CCN(C(=O)[C@H](CCCN=C(N)N)NS(=O)(=O)c2cccc3c2NC[C@H](C)C3)[C@@H](C(=O)O)C1 | inactive | – |
| CCCCC1(COC(=O)CCC(=O)O)C(=O)N(c2ccccc2)N(c2ccccc2)C1=O | inactive | – |
| CCCCCC(C=O)=Cc1ccccc1 | inactive | – |
| C=C(C)C(=O)OCC(CC)(COC(=O)C(=C)C)COC(=O)C(=C)C | inactive | – |
| C#CC(C)N(C)C(=O)Nc1ccc(Cl)cc1 (stereo not given) | inactive | – |
| c1ccc2[nH]cnc2c1 | inactive | – |
| CCCCC(CC)COC(=O)c1ccc(O)cc1 (stereo not given) | – | 72.6 µM (active) and 85.1 µM (active) |
| COC(C)(C)CC(C)=O | inactive | – |
| CCc1cc(Cc2cc(CC)cc(C(C)(C)C)c2O)c(O)c(C(C)(C)C)c1 | – | 32.6 µM (active) |
| N[C@@H](Cc1cc(I)c(Oc2cc(I)c(O)c(I)c2)c(I)c1)C(=O)O | inactive | – |
| CC(=O)c1ccccn1 | inactive | – |
| C[Si](C)(C)O[Si](C)(C)C | inactive | – |
| Cc1c(Cl)cccc1[N+](=O)[O-] | inactive | – |
| O=C(CS)OCCOC(=O)CS | – | 39.3 µM (active) |
| [O-]n1ccccc1=S.[O-]n1ccccc1=S.[Zn+2] | – | 35.7 µM (active) [middle of 4 runs] |
| c1ccc(Oc2ccccc2)cc1 | inactive | – |
| CC1(C)C2=CCCC(C)(C)[C@]23CC[C@H]1C3 | inactive | – |
| C1CCOC1 | inactive | – |
| CS(C)=O | inactive | – |
| COCCOC(=O)c1ccccc1C(=O)OCCOC | inactive | – |

| Structure (SMILES) | outcome | AC50 |
| --- | --- | --- |
| COc1ccc(CCC(C)=O)cc1 | inactive | – |
| CCC(C)c1cc([N+](=O)[O-])cc([N+](=O)[O-])c1OC(=O)OC(C)C (stereo not given) | – | 35.3 µM (active) |
| CCC1(c2ccccc2)C(=O)NCNC1=O | inactive | – |
| C=CCOC(=O)CCCCCC | inactive | – |
| CC(C=O)Cc1ccc(C(C)(C)C)cc1 (stereo not given) | inactive | – |
| O=C(O)COCC(=O)O | inactive | – |
| CCc1ncc(C)[nH]1 | inactive | – |
| CCCCCCC(CO)CCCC (stereo not given) | inactive | – |
| CSCCC=O | inactive | – |
| C=C(C)C(=O)OCCOCCOCCOC(=O)C(=C)C | inactive | – |
| CC1=NN(c2ccc(S(=O)(=O)O)cc2)C(=O)C1 | inactive | – |
| CC(C)(C)CC(C)(C)c1ccc(OCCOCC[N+](C)(C)Cc2ccccc2)cc1 | inactive | 61 µM (active) |
| O=CCc1ccccc1 | inactive | – |
| Cc1ccc(OC(=O)c2ccccc2O)cc1 | inactive | – |
| C=C(C#N)C(=O)OCC | inactive | – |
| O=C(O)c1cccnc1C(=O)O | inactive | – |
| CCCC[P+](CCCC)(CCCC)CCCC | inactive | – |
| OCCCCC(O)CO (stereo not given) | inactive | – |
| CCOC(=O)[C@@H](C)Oc1ccc(Oc2nc3ccc(Cl)cc3o2)cc1 | inactive | – |

— PubChem BioAssay (EPA / NIEHS)
